Data on 40 molecules can be found in PubChem BioAssay AID1026 (Columbia University Molecular Screening Center, 2008).

Molecules are shown by their SMILES. The source made the active and inactive calls. How the calls were made is not given here.

Bifunctional epoxide hydrolase 2 (Homo sapiens), sequence (P34913 whole entry, looked up): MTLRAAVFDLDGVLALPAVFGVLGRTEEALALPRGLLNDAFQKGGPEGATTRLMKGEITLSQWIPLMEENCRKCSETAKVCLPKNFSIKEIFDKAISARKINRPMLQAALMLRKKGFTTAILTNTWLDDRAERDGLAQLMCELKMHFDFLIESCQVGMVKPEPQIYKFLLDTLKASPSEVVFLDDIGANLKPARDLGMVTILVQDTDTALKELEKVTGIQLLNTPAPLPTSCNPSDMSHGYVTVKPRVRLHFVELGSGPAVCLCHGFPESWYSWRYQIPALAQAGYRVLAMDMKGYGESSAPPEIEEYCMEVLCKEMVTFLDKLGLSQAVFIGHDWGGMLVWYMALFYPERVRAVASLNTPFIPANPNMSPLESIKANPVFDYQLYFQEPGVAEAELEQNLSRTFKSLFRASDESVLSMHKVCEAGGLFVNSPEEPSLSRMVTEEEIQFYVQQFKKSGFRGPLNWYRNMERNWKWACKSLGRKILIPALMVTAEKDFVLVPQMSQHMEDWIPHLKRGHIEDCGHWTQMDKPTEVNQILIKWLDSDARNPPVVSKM

The assay addresses Bifunctional epoxide hydrolase 2 (Homo sapiens) (UniProt P34913). Description: sEH inhibitor concentration-response potency, dose response, biochemical, human sEH, fluorescence, Infinite200 (AID 1026). Conditions: recombinant human sEH, fluorogenic substrate, at 0.2 µM, hits give high values.
By inhibition is commonly meant the drop in the measured response relative to a control, in per cent. Regarding `CS(=O)(=O)N(Cc1ccc(C(=O)NCCSCc2ccco2)cc1)c1ccccc1`, the inhibition was 53.6% (inactive). For `CCN(CCCNC(=O)C1CCN(S(=O)(=O)N2CCC3(CC2)OCCO3)CC1)c1ccccc1` the value was 53.8% (inactive); for `COc1ccc(OC)c(/C=N/NC(=O)c2csc3ccccc23)c1`, 51.1% (inactive); for `Cc1cccc(NC(=O)Nc2cccc(Oc3c(F)c(F)c(F)c(F)c3F)c2)c1`, 47.7% (inactive). Take `CCOC(=O)CSc1nc2ccccc2c(=O)n1CC1CCC(C(=O)NCc2ccco2)CC1` (stereo not given): the inhibition is 45.6% (inactive). To `O=C(Nc1ccc(Cc2ccncc2)cc1)C1CCC(N2C(=O)C3C4C=CC(C5CC45)C3C2=O)CC1` (stereo not given) belongs 56.4% (inactive); to `CCc1ccc(/C=N/NC(=O)c2ccc(OC3CCCC3)cc2)s1`, 65.8% (inactive); to `CCCCCC(=O)Nc1ccc2oc(-c3cncc(Br)c3)nc2c1`, 51.2% (inactive).

As for `Cc1ccc(SCCC(=O)NCCSCc2ccccc2C)cc1`, the inhibition is 52.5% (inactive). To `CCn1c(C(=O)N2CCC(C(=O)NCCCSC3CCCCC3)CC2)cc2sccc21` belongs 61.7% (inactive); to `O=C(Nc1cccc(C(F)(F)F)c1)N1CCC(c2nc(-c3ccc(F)cc3)no2)CC1`, 68.4% (inactive); to `O=C(N/N=C/c1ccc(O)cc1)c1csc2ccccc12`, 54.5% (inactive).

Consider `O=C(NCc1ccccc1Cl)c1ccc(Cn2cc(C(F)(F)F)ccc2=O)cc1`, for which the inhibition is 52.6% (inactive). To `COc1ccc(/C=N/NC(=O)c2ccc(COc3ccccc3Cl)o2)cc1` belongs 55.4% (inactive); to `CC1CCCN(S(=O)(=O)c2ccc(C(=O)Nc3nnc(-c4ccccc4Cl)o3)cc2)C1` (stereo not given), 58% (inactive).

On to `Cc1ccc2c(c1)nnn2C1CCN(C(=O)NC23CC4CC(CC(C4)C2)C3)CC1`, for which the inhibition is 60.5% (inactive).

For `O=C(COc1c(F)c(F)c(C(F)(F)F)c(F)c1F)Nc1ccc(N2CCOCC2)c(Cl)c1`, the inhibition is 49.2% (inactive). For `CCOc1ccc(NC(=O)N2CCC(c3ccc(C)cc3)C2)cc1` (stereo not given) the value was 50.5% (inactive); for `O=C(Nc1ccc2c(c1)OCCO2)NC12CC3CC(CC(C3)C1)C2`, 72.8% (inactive). For `CCC(=O)N1CCc2cc(S(=O)(=O)CCC(=O)NCCC3=CCCCC3)ccc21` the value was 40% (inactive).

On to `COc1ccc(NC(=O)N2CCCC(c3nc(-c4ccc(C(C)C)cc4)no3)C2)cc1` (stereo not given), for which the inhibition is 64.5% (inactive). For `O=C1CSc2ccc(C(=O)NCCC3=CCCCC3)cc2N1` the value was 51.9% (inactive); for `O=C(NCCC1=CCCCC1)c1ccc2c(c1)N(Cc1ccccc1)C(=O)CS2`, 52.3% (inactive); for `O=C(CCCCCn1c(=S)[nH]c2ccccc2c1=O)NCc1ccc2c(c1)OCO2`, 59.3% (inactive). For `CC1CCCN(S(=O)(=O)c2ccc(NC(=O)c3cccc(-n4cnnn4)c3)cc2)C1` (stereo not given) the value was 59% (inactive).

As to `O=C(Nc1ccc2c(c1)OCCO2)NC1CCCCC1`, the inhibition was 52.7% (inactive). For `O=C(NCCc1ccccc1)NC1CCCCC1` the value was 44.6% (inactive); for `O=C(CCCN1C(=O)c2ccccc2C1=O)Nc1ccc(S(=O)(=O)N2CCCCC2)cc1`, 58% (inactive); for `CCC(C)NC(=O)Nc1ccc2c(c1)N(C)C(=O)c1ccccc1S2` (stereo not given), 59.7% (inactive). For `O=C(NCCC1=CCCCC1)NC1CCCCC1` the value was 70.5% (inactive); for `COc1ccc(CNC(=O)/C=C/c2cc3c(cc2Br)OCO3)cc1`, 58.5% (inactive).

As for `CC(C)(C)n1nnnc1CN1CCC(NC(=O)NC2CCCCC2)CC1`, the inhibition is 70.3% (inactive).

Consider `O=C(N/N=C\c1ccc(Cl)s1)c1cccs1`, for which the inhibition was 74% (inactive). In the case of `Cc1ccc(N(CC(=O)NC2CCCCC2)C(=O)c2ccc(C)s2)cc1`, the inhibition is 43.7% (inactive). To `O=C(NCc1ccc2c(c1)OCO2)C1CCN(c2ccc(S(=O)(=O)N3CCCC3)cc2)CC1` belongs 52.2% (inactive); to `O=C(Nc1ccc(OC(F)F)cc1)Nc1cccc(C(F)(F)F)c1`, 63.2% (inactive); to `O=C(NCCc1c[nH]c2ccccc12)C1CCC(Cn2c(=S)[nH]c3ccccc3c2=O)CC1` (stereo not given), 72.7% (inactive). `Cc1ccccc1-c1nc(CN2CCC(C(=O)NCCC3=CCCCC3)CC2)c(C)o1`: the inhibition is 55.6% (inactive). Take `CCc1cccc(NC(=O)NC2CCCCC2)c1`: the inhibition was 70.5% (inactive).

Consider `O=C(COC(=O)c1ccc(S(=O)(=O)NCc2ccco2)cc1)NC1CCCCCC1`, for which the inhibition is 62.6% (inactive).
